Inconclusive results are not listed. Entries that show only a call come without a potency. The source made the active and inactive calls. The call rests on the fitted dose curve.
Target: Thyroid hormone receptor beta (Homo sapiens) (UniProt P10828)
Assay: qHTS assay for small molecule agonists of thyroid hormone receptor beta signaling (AID 588545)
Conditions: TR-UAS-bla GripTite HEK 293, beta-lactamase ratio, agonist mode, 18 h; series mostly up to 76.7 µM
Text: NIH Chemical Genomics Center [NCGC]
U.S. Environmental Protection Agency [EPA]
National Institutes of Environmental Health Sciences [NIEHS]
National Toxicology Program [NTP]
Thyroid hormone receptor (TR) belongs to nuclear hormone receptor superfamily. There are two subtypes for TR: TR-alpha and TR-beta. TR-beta plays a major role in regulating plasma cholesterol levels and it mediates the biological activities of thyroid hormone. Screening environmental chemicals on TR-beta signaling will provide important information for the mechanism of compound action.
NCGC Assay Protocol Summary
Using a beta-lactamase reporter-gene under control of the TR response element, a cell-based assay [GeneBLAzer TR-UAS-bla-GripTite assay developed by Invitrogen] was used to measure TR-beta signaling in agonist mode. TR-UAS-bla-GripTite HEK 293 cells were used with assay medium containing 2% charcoal/dextran FBS, 0.1 mM NEAA and 1 mM sodium pyruvate. The assay was performed in clear bottom black Greiner 1536-well plates. T3 was used as a positive control in the screen. Library compounds were measured for their ability to stimulate the reporter gene activity. Compounds were screened in a titration series in 1536-well format. The fluorescence intensity (405 nm excitation, 460/530 nm emission) was measured using an EnVision plate reader. Data was normalized relative to T3 control (10 nM, 100%), and DMSO only wells (basal, 0%). Concentration-response titration points for each compound were fitted to the Hill equation yielding concentrations of half-maximal stimulation (EC50) and maximal response (efficacy) values.
qHTS protocol for TR-beta beta-lactamase assay in agonist mode
[Step] [Parameter] [Value] [Description]
1. Reagent; 6 uL; 2500 cells/well
2. Incubation; 37 C for 4 hrs
- Dose response; start 3.8 uM, 1:3 dilutions, duplicates in first column
- Two columns of each 10 and 0.4 nM (finals) concentrations.
5. Incubation; 37 C for 18 hrs
6. Detection reagent; 1 uL of CCF4-dye
7. Incubation; RT for 2 hrs
8. Detection; Fluorescence; Envision plate reader

Thyroid hormone receptor beta (Homo sapiens), sequence (P10828 whole entry, looked up): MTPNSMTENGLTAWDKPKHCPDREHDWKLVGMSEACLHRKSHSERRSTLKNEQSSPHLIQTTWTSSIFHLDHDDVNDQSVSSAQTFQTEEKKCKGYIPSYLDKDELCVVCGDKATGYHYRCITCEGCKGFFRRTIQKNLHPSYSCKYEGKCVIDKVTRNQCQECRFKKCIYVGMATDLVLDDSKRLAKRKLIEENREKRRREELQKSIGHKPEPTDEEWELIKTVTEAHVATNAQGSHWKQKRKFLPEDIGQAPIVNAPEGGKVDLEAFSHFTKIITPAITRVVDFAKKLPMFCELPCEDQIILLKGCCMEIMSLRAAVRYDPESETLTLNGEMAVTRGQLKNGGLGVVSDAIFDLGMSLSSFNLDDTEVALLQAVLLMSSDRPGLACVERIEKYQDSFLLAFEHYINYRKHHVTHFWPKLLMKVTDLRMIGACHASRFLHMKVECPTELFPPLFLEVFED

| Structure (SMILES) | Potency |
| --- | --- |
| OC(c1ccc(Cl)cc1)(c1ccc(Cl)cc1)C(Cl)(Cl)Cl | inactive |
| CCNc1nc(Cl)nc(NC(C)(C)C)n1 | inactive |
| CSC1=N[C@@](C)(c2ccccc2)C(=O)N1Nc1ccccc1 | inactive |
| CC(=O)[O-].CC(=O)[O-].O.O.[Cd+2] | inactive |
| CON=C(C(=O)OC)c1ccccc1CO/N=C(\C)c1cccc(C(F)(F)F)c1 | inactive |
| CCOC(=O)C(Cl)Cc1cc(-n2nc(C)n(C(F)F)c2=O)c(F)cc1Cl (stereo not given) | inactive |
| CCOc1nc(C(Cl)(Cl)Cl)ns1 | inactive |
| COC(=O)/C=C(\C)OP(=O)(OC)OC | inactive |
| CC(C)C1(C)N=C(c2ncccc2C(=O)O)NC1=O (stereo not given) | inactive |
| O=C(O)c1nc(Cl)ccc1Cl | inactive |
| CCCN(CCOc1c(Cl)cc(Cl)cc1Cl)C(=O)n1ccnc1 | inactive |
| CC(C)(C)OOC(C)(C)CCC(C)(C)OOC(C)(C)C | inactive |
| CCSC(=O)N(CC)C1CCCCC1 | inactive |
| C1CC[CH]([Sn]([CH]2CCCCC2)[CH]2CCCCC2)CC1 | inactive |
| CCCCN(CC)C(=O)SCCC | inactive |
| CNC(=O)O/N=C/C(C)(C)S(C)(=O)=O | inactive |
| CNC(=O)Oc1ccc(N(C)C)c(C)c1 | inactive |
| FC(F)(F)c1ccc(Cl)cc1 | inactive |
| Oc1ccc(C(c2ccc(O)cc2)(C(F)(F)F)C(F)(F)F)cc1 | inactive |
| CCOP(=O)(OCC)Oc1nc(Cl)c(Cl)cc1Cl | inactive |

| Structure (SMILES) | Potency |
| --- | --- |
| Cc1cc(Cl)ccc1O[C@H](C)C(=O)O | inactive |
| CNc1cnn(-c2cccc(C(F)(F)F)c2)c(=O)c1Cl | inactive |
| Clc1ccc([C@@]2(Cn3cncn3)C[C@H](Br)CO2)c(Cl)c1 | inactive |
| CC(C)C(=O)OCC(C)(C)C(OC(=O)C(C)C)C(C)C (stereo not given) | inactive |
| CCc1cc(C)cc(CC)c1-c1c(OC(=O)C(C)(C)C)n2n(c1=O)CCOCC2 | inactive |
| COc1nc(C)nc(NC(=O)NS(=O)(=O)c2ccccc2CCC(F)(F)F)n1 | inactive |
| CC1CCCCC1NC(=O)Nc1ccccc1 (stereo not given) | inactive |
| CNC(=O)/C=C(\C)OP(=O)(OC)OC | inactive |
| CCOC(=O)Nc1cccc(OC(=O)Nc2ccccc2)c1 | inactive |
| CCOP(=O)(NC(C)C)Oc1ccc(S(C)(=O)=O)c(C)c1 (stereo not given) | inactive |
| O=C(O)C1(O)c2ccccc2-c2ccc(Cl)cc21 (stereo not given) | inactive |
| CCOP(=O)(OCC)SCSCC | inactive |
| CO/N=C(/C(=O)OC)c1ccccc1COc1ccccc1C | inactive |
| O=S(=O)(c1ccc(Cl)cc1)c1cc(Cl)c(Cl)cc1Cl | inactive |
| CNC(=O)N(C)c1nc2ccccc2s1 | inactive |
| COc1nc(C)nc(NC(=O)NS(=O)(=O)c2ccccc2Cl)n1 | inactive |
| CC(C)[C@H](C(=O)O[C@H](C#N)c1cccc(Oc2ccccc2)c1)c1ccc(Cl)cc1 | inactive |
| CCOP(=S)(OCC)SC(CCl)N1C(=O)c2ccccc2C1=O (stereo not given) | inactive |
| CCOP(=S)(Oc1cnc(C(C)(C)C)nc1)OC(C)C (stereo not given) | inactive |
| CCOP(=S)(OCC)Oc1ccc(S(C)=O)cc1 (stereo not given) | inactive |

From PubChem BioAssay (NCATS)
